# Experimental data from PubChem BioAssay AID488969 (Vanderbilt High Throughput Screening Facility, 2010).
# In all, about 110,000 compounds were measured (“z-score”: median about -0.1, highest 2% from about 2 on). For the sample, the highest values were picked, then their nearest neighbours and some compounds at random. Activity calls are given as the source filed them.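 How the source made its calls: active means z-score in the third read window above 3 or below -3; inactive means the rest.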
# Biological target: Metabotropic glutamate receptor 8 (Rattus norvegicus) (UniProt P70579)
# Sequence (P70579 whole entry, looked up): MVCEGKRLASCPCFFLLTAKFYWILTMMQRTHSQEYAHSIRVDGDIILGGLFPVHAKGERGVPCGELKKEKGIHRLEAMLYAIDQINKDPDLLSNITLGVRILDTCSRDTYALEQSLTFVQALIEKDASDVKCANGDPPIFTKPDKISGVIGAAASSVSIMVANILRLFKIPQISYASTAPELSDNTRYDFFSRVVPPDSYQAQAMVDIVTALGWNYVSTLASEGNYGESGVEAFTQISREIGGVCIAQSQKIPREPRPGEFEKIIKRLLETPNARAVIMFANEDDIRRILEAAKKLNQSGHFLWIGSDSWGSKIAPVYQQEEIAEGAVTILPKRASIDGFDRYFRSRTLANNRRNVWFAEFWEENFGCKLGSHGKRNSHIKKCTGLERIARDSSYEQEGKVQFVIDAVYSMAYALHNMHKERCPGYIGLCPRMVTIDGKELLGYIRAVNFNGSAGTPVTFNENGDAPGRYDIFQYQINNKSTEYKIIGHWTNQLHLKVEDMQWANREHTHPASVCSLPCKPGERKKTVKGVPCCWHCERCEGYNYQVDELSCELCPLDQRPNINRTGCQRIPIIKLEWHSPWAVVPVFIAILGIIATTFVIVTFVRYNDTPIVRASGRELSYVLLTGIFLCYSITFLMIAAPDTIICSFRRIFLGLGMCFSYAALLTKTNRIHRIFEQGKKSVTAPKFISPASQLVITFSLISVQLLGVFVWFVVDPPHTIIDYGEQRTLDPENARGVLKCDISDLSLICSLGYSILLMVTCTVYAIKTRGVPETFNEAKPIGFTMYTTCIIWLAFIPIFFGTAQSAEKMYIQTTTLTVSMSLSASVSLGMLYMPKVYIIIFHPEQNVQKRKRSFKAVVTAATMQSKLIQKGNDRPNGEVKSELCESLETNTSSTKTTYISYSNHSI
# Experiment: mGluR8 Gi/Go-coupled signaling modulation – cell-based, rat, thallium flux, HTS, primary screen (AID 488969)
# Details: HEK293 rat mGluR8, GIRK (G protein-gated inwardly rectifying potassium channel) thallium flux, FluoZin2; at 10 µM; stronger effect = higher value; submaximal glutamate (EC20) added with thallium
row,SMILES,z-score
1,Cc1ccc(C(=O)N/C(=C\c2ccc(-c3ccc(Br)cc3)o2)C(=O)NC2CCS(=O)(=O)C2)cc1 (stereo not given),-0.13
2,CCOc1ccccc1NC=C1C(=O)OC2(CCCCC2)OC1=O,0.615
3,C=CCNC(=O)c1onc(CSc2ccccc2F)c1C(=O)O,-0.015
4,CCCCc1ccc(-c2csc(/C(C#N)=C/c3ccco3)n2)cc1,-0.275
5,CC(=O)Nc1ccc(NC(=O)c2ccc(Cn3cc(Cl)cn3)cc2)cc1,-0.369
6,O=c1c(-c2ccccc2)nc(-c2ccccc2)cn1O,2.86
7,COc1ccc(NC(=O)Nc2cc(C)ccc2F)cc1,0.0419
8,COc1cc(N)ccc1NC(=O)c1cccs1,-0.15
9,CCc1cccc2c(C(=O)COC(=O)/C=C/c3ccc(O)c(OC)c3)c[nH]c12,0.418
10,CCn1cc(C2=NCCO2)c2ccccc21,2.2
11,CCOC(=O)N1CCN(Cc2nc(N)nc(Nc3ccc(OCC)cc3)n2)CC1,-0.27
12,O=C(C1CCC(=O)N1Cc1ccccc1Cl)N1CCN(c2cccc(Cl)c2)CC1 (stereo not given),-0.174
13,O=C(Nc1ccc([N+](=O)[O-])cn1)c1cc(-c2cccc(Br)c2)nc2ccccc12,0.61
14,CCN1CCN(Cc2cccc(Oc3ccccc3)c2)CC1,0.156
15,CNC(=S)N/N=C(\C)c1cccc([N+](=O)[O-])c1,-0.339
16,O=C(COC(=O)Cc1c(Cl)cccc1Cl)NCCC1=CCCCC1,-0.34
17,CCN(CC)CCN1C(=O)c2oc3ccccc3c(=O)c2C1c1ccc(C)cc1 (stereo not given),8.12 (active)
18,O=C(c1ccco1)N1CCN(c2ccc(Cl)c(Cl)c2)CC1,-0.938
19,CCOC(=O)Nc1sc2c(c1C#N)CCCC2,0.504
20,O=C(CSc1ncccn1)N/N=C/c1cccc([N+](=O)[O-])c1,1.35
21,CC1CCc2sc(C(=O)N/N=C/C3CCCCC3)cc2C1 (stereo not given),-0.764
22,CC1=CC(C)(C)n2c(O)c(N=NC(N)=S)c3cccc1c32,2.69
23,COc1ccc(Cl)cc1NC(=O)c1ccco1,-0.426
24,Clc1ccc(-c2cc(-c3nnc4n3CCCCC4)c3ccccc3n2)cc1,2.08

row,SMILES,z-score
1,CC(C)(C)NCC(O)COc1c(F)cc(Br)cc1F (stereo not given),0.622
2,COc1ccccc1N1CCN(C(=O)c2ccc(CN3CCc4ccccc4C3)cc2)CC1,-0.0526
3,C=CCn1c(SCC(=O)Nc2ccc3c(c2)OCO3)nc2ccccc2c1=O,0.212
4,CNC(=S)N1CCN(c2ccc(OC)cc2)CC1,8.68 (active)
5,COC(=O)C1=NN(C(=O)c2ccccc2)C(C)(O)C1 (stereo not given),0.19
6,COC(=O)c1cccc(CSc2nnc(C)s2)c1,-0.565
7,CC1CCC2(CC1)C(Nc1cccc(Cl)c1)=NC(=S)N2CC#N (stereo not given),2.23
8,CCOc1cc2[nH]c(=S)n(CCN3CCCCC3CC)c(=O)c2cc1OCC (stereo not given),1.73
9,CN1CCN(CC(=O)Nc2c(C(=O)C3CC3)oc3ccccc23)CC1,-0.346
10,CN(NC(=O)Nc1ccc(Cl)cc1)c1ncc(C(F)(F)F)cc1Cl,0.137
11,COc1ccc(NC(=S)Nc2ccc(S(=O)(=O)N3CCOCC3)cc2)c(OC)c1,0.108
12,CCN(/C=N/c1sc2c(c1C#N)CCCCC2)CC,-0.292
13,O=C(COc1ccccc1)NC(=S)Nc1cccc(NC(=O)c2ccccc2Cl)c1,-0.164
14,COc1ccccc1C(c1nnnn1CCc1ccccc1)N1CCCCCC1 (stereo not given),2.68
15,CCOc1[nH]n(-c2ccc(Cl)cc2)c(=O)c1C=Nc1ccc(Cl)cc1,3.26 (active)
16,CCOc1cc2[nH]c(=S)n(CCCN(CC)CC)c(=O)c2cc1OCC,-0.475
17,O=C(COC(=O)Cc1cccc2ccccc12)Nc1ccccc1-c1ccccc1,-0.174
18,Cc1c(C(=O)NCc2cccnc2)oc2ccc(S(=O)(=O)N3CCCCC3)cc12,1.3
19,CCc1ccccc1NC(=O)C(C#N)Cc1cccnc1 (stereo not given),0.345
20,Cc1ccc(C)c(OCC(=O)Nc2nc3ccc([N+](=O)[O-])cc3s2)c1,0.0186
21,CCCn1c(SCC(=O)N2CCCc3ccccc32)nnc1-c1ccccn1,-0.0622
22,Cc1ccc2c(c1)c(N=NC(N)=S)c(O)n2Cc1ccccc1,2.88
23,O=C(O)CCC(=O)NC1CCCCC1,-0.0259
24,CC1CCCCC1NC(=S)Nc1ccc(SC(F)F)cc1 (stereo not given),5.08 (active)

row,SMILES,z-score
1,CCOC(=O)Cc1csc(NC(=O)c2ccc(Br)s2)n1,1.08
2,NS(=O)(=O)c1ccc(S(=O)(=O)N2CCCC2)cc1,3.11 (active)
3,O=c1c2ccccc2sc2ccc(Cl)cc12,-0.316
4,Cc1cc2c(cc1C)C(=O)NC(C)(C)C2,5.66 (active)
5,O=C(CNC(=O)c1ccccc1F)NCCOc1ccccc1Cl,-0.065
6,O=S(=O)(c1ccc(N2CCC(c3ccc(Cl)cc3)=N2)cc1)N(CCO)CCO,-0.748
7,O=C1CCSc2ccc(Cl)cc2N1Cc1ccc(Cl)cc1,-0.366
8,CN1CCN(Cc2cc(Cl)c3cccnc3c2OC(=O)c2cccs2)CC1,0.273
9,CCn1c(/C=C2\C(=O)Nc3ccccc32)nc2ccccc2c1=O,-0.221
10,CCOC(=O)C(Cc1ccccc1)NC(C)=O (stereo not given),-0.16
11,S=C(Nc1ccc(Oc2ccccc2)cc1)NC1CCCC1,7.92 (active)
12,C=CCN(Cc1cccc(OC)c1OC)S(=O)(=O)N(C)C,-0.164
13,O=c1c2ccccc2[nH]c(=S)n1CCCN1CCOCC1,0.0674
14,COc1ccc(C)cc1S(=O)(=O)Nc1cccc(Cl)c1Cl,3.68 (active)
15,CCCCCOC(=O)Cn1c(N2CCOCC2)nc2c1c(=O)[nH]c(=O)n2C,-0.228
16,O=C(O)CCCCCNc1nc(=S)[nH]c2ccccc12,0.209
17,COc1cc(SC#N)ccc1N=Cc1c(C)[nH]n(-c2ccc(C)cc2C)c1=O,-0.204
18,CSCCC(NS(=O)(=O)c1ccc2c(c1)oc(=O)n2C)C(=O)NC1CCCc2ccccc21 (stereo not given),0.148
19,CCOC(=O)N1CCN(C(=O)CSCC(=O)Nc2nc(-c3ccc4c(c3)OCO4)cs2)CC1,-0.296
20,CCNC(=S)N/N=C/c1c(Cl)cccc1Cl,5.15 (active)
21,COc1ccc(Nc2ncnc3c2cnn3Cc2ccccc2)cc1OC,-0.181
22,COC(=O)c1cc(=O)nc2sccn12,-0.417
23,COC(=O)c1sc(NC(=S)NC(=O)c2ccccc2)nc1C,2.47
24,COc1ccc(-c2nc(N)n(C(=O)c3ccc(C)cc3)n2)cc1,0.106

row,SMILES,z-score
1,N#CCCN(Cc1ccccc1)C(=S)Nc1ccccc1,-0.262
2,COc1ccc(N(CC(O)CN2C(=O)NC(C)(C)C2=O)S(=O)(=O)c2ccccc2)cc1 (stereo not given),-0.294
3,CC(C)CCn1c(Oc2ccc(Cl)cc2)nc2c1c(=O)n(C)c(=O)n2C,-0.037
4,COc1ccc(/C=N/NC(=S)Nc2ccccc2)cc1COc1ccccc1F,-0.0868
5,Fc1ccc2[nH]c3c(NCCN4CCOCC4)ncnc3c2c1,0.07
6,O=C(c1ccc(Br)o1)N1CCCc2ccccc21,-0.269
7,O=C(COc1ccccc1)NCCc1cn2ccsc2n1,0.183
8,O=C(COc1ccc(Cl)cc1)Nc1c(-c2cccs2)nc2ccccn12,-0.182
9,CC(=O)c1ccc(N2CCN(C(=O)c3ccco3)CC2)c(F)c1,-0.0315
10,CCOC(=O)C1CCN(C(=O)CSc2nnc(-c3ccco3)n2-c2ccccc2)CC1,-0.369
11,Cn1c(NCC(O)CO)nc2c1c(=O)n(Cc1ccc(Cl)c(Cl)c1)c(=O)n2C (stereo not given),-0.188
12,O=C(NC(=S)Nc1ccc(Oc2ccccc2)cc1)c1ccc(Cl)cc1,1.23
13,O=c1c2ccc(Cl)cc2[nH]c(=S)n1Cc1cccnc1,2.08
14,CCOc1ccc(NC(=O)CSCC(=O)O)cc1,-0.178
15,CCN1CCN(C(=O)C2c3cc(OC)c(OC)cc3C(=O)N(C)C2c2ccc(SC)cc2)CC1 (stereo not given),0.574
16,COC(=O)COc1ccc(S(=O)(=O)Nc2ccc3c(c2)OCO3)cc1,-0.955
17,Cc1cc(=O)[nH]c(SCC(=O)C23CC4CC(CC(C4)C2)C3)c1C#N,-0.0485
18,Cc1cccc2sc(N(CCN(C)C)C(=O)/C=C/c3cccs3)nc12,-0.145
19,CCOC(=O)c1c(C)[nH]c(=S)c(C#N)c1-c1ccc(OC)cc1,0.501
20,N#Cc1ccc(-n2c(-c3ccccc3)nnc2-c2ccccc2)cc1C#N,0.19
21,CCCOc1ccc(C(=O)NNC(=S)NC(C)=O)cc1,0.435
22,CCOC(=O)c1c(-c2ccccc2)oc2ccc(OC)cc12,0.0333
23,O=C(NC(=S)Nc1ccccc1)c1csnn1,12.4 (active)
24,CCOC(=O)Nc1ccc2c(c1)Nc1ccccc1S2,-0.571

row,SMILES,z-score
1,CS(=O)(=O)N(CC(=O)N1CCN(c2ccccc2)CC1)c1cc(C(F)(F)F)ccc1Cl,-0.525
2,CC(=O)C(C)Oc1ccc2c3c(c(=O)oc2c1C)CCCC3 (stereo not given),-1.13
3,O=C(O)C1C2C=CC3(CN(C4CCCC4)C(=O)C13)O2 (stereo not given),2.75
4,COc1ccc(C(OC(=O)c2cccs2)C(=O)NCC2CCCO2)cc1 (stereo not given),8.22 (active)
5,COc1ccc(C(CCNCc2ccccc2)c2ccc(F)cc2)cc1 (stereo not given),1.8
6,CCOc1nc(S(=O)(=O)c2ccc(C)cc2)c(Cl)s1,-0.802
7,CC(C)CC(=O)NC(=S)Nc1ccc(Cl)cn1,2.96
8,COc1ccccc1NC(=O)CNS(=O)(=O)c1ccccc1,-0.239
9,O=C(CSc1nnnn1-c1cccc2c1CCCC2)NC1CCCC1,5.15 (active)
10,COC(=O)c1cc2ccc(OC)c(OC)c2c(=O)s1,0.0942
11,CC(C)C(C)(C#N)NC(=O)CSc1ncnc2sc(-c3ccccc3)cc12 (stereo not given),4.81 (active)
12,O=S(=O)(Nc1cc(Cl)ccc1N1CCCCC1)c1cccs1,7.03 (active)
13,CN(c1cccc(NC(=O)c2ccccc2N(C)S(=O)(=O)c2ccccc2)c1)S(C)(=O)=O,-0.199
14,Cc1cc(C)cc(NS(=O)(=O)c2ccc(NC(=S)NC(=O)c3cccs3)cc2)c1,0.901
15,CCCCNC(=S)NNC(=O)c1csc2c1CCC(C)C2 (stereo not given),0.319
16,C/C(=N\OC(=O)c1ccc(Cl)cc1)c1nccs1,-0.0963
17,O=C(NC1CCCCC1)N(C1=NCCCCC1)c1ccc(Br)cc1,-0.204
18,O=C1c2ccccc2C(=O)c2c1ccc(C(=O)N1CCCCC1)c2NCCO,0.68
19,CSc1nnc(CSCc2ccc(Cl)cc2Cl)n1-c1ccccc1,-0.0778
20,O=C(NN=C1c2ccccc2-c2ccccc21)c1cccc(Br)c1,4.19 (active)
21,S=c1[nH]nc(Cc2cccc3ccccc23)n1-c1ccccc1,-0.324
22,c1ccc(-c2ccn3nnnc3n2)cc1,-0.244
23,Cc1cc(C)c2c(c1)-c1c(ssc1=S)C(C)(C)N2C(=O)CN1C(=O)c2ccccc2C1=O,0.383
24,Cc1cc(C(=O)N=Nc2c(O)n(C(C)C)c3ccccc23)n[nH]1,0.232
